# Laboratory results taken from PubChem BioAssay AID493191 (Broad Institute, 2011).
# Among all 1,300 compounds or so, about 330 (25%) were called active. No rule for the calls is given here. Only a sample is shown. Results with a measured potency or affinity are listed apart.
# Assay: MALME3 melanoma cell viability loss, dose response, orthogonal assay for MITF inhibitor project, CellTiter-Glo, cherry-picked (AID 493191)
# Settings: CellTiter-Glo luminescence, 24 h; series mostly up to 35 µM; activity change, negative = inhibition: at the top concentration
row,Structure (SMILES),"activity change, negative = inhibition"
1,O=C(O)c1ccc(Nc2nc3c(s2)CCCC3)cc1,-11.1% (inactive)
2,CC(C)(C)c1ccc(-c2noc(CCC(=O)NCc3ccco3)n2)cc1,8.27% (inactive)
3,Cc1ccc(C(=O)Nc2ccccc2Cl)cc1,-2.44% (inactive)
4,Cc1ccc(OCCCCN2CCCCC2)c(Br)c1,-0.175% (inactive)
5,COc1ccc(Br)cc1C(C[N+](=O)[O-])c1c(N)n(C)c(=O)n(C)c1=O (stereo unspecified),-38.4% (inactive)
6,Cc1ccc2nc(NC(=O)CCCC(=O)O)sc2c1,3.35% (inactive)
7,CN(C)CCCN(C(=O)c1ccc(Cl)s1)c1nc2cc3c(cc2s1)OCO3,-27.2% (inactive)
8,CN(Cc1ccccc1)C1=CC(=[N+]2CCCC2)CC(C)(C)C1,-29.5% (inactive)
9,CN(C)c1cc[n+](CC(=O)c2ccc(-c3ccccc3)cc2)cc1,-30.2% (inactive)
10,CCN(CC)Cc1c(O)ccc2c1O/C(=C\C=C\c1ccccc1)C2=O,1.3% (inactive)
11,CN(CC(=O)N1CCCCCC1)S(=O)(=O)c1ccccc1,-9.21% (inactive)
12,Cc1cc(C)c2ccc(N)nc2c1O,-10.6% (inactive)
13,CN(C)c1ccc(/C=C/c2cccc[n+]2[O-])cc1,1.08% (inactive)
14,O=C(CCl)Nc1cn(-c2ccccc2)nc1-c1ccccc1,-39.9% (inactive)
15,Cc1nn2c(N)c(-c3ccccc3)cnc2c1-c1ccccc1,-1.78% (inactive)
16,Brc1ccc(-c2cn3cccnc3n2)cc1,19.9% (inactive)
17,CC1CCCC(C)N1CCCNC(=O)c1cc2c(s1)-c1ccccc1OC2 (stereo unspecified),-42% (inactive)
18,O=C(/C=C\Nc1ccc2c(c1)OCO2)c1ccccn1,-33% (inactive)
19,CCN(CC)S(=O)(=O)c1cccc(C(=O)N/N=C/c2ccc([N+](=O)[O-])o2)c1,-68.6% (inactive)
20,O=[N+]([O-])c1ccc(/C=N/Nc2ccnc3cc(Cl)ccc23)o1,-25.8% (inactive)
21,CC1CN(N=Cc2ccc([N+](=O)[O-])o2)C(=N)O1 (stereo unspecified),-38.8% (inactive)
22,CC(C)C(NC(=O)OCc1ccccc1)C(=O)OCC(=O)N1CCCCC1 (stereo unspecified),13.4% (inactive)
23,O=C(NC(=S)NCc1ccccc1)c1ccccc1,-1.25% (inactive)
24,CCOc1ccc(-n2c(O)c(/C=N/Nc3nc(C)cc(C)n3)c3ccccc3c2=O)cc1,-11.6% (inactive)

row,Structure (SMILES),"activity change, negative = inhibition"
1,COc1ccc(Nc2oc(-c3ccc(OC)cc3)nc2C#N)cc1,12.9% (inactive)
2,Cc1cc(C(=O)N/N=C/c2ccc([N+](=O)[O-])o2)c(C)o1,-46% (inactive)
3,CC1CCN(C(=O)c2cc3ccccc3o2)CC1,5.53% (inactive)
4,O=C(N/N=C/c1ccccc1)c1ccco1,-6.51% (inactive)
5,O=C(Nc1nc2ccccc2s1)Nc1ccc(F)cc1F,1.35% (inactive)
6,O=C(Nc1cnc2ccccn2c1=O)c1ccc(F)cc1,7.32% (inactive)
7,O=C(N/N=C/c1cccc(Oc2ccc([N+](=O)[O-])cc2[N+](=O)[O-])c1)c1cncc(Br)c1,-17.8% (inactive)
8,COc1cccc(/C=N/Nc2nc3ccccc3[nH]2)c1OC,3.26% (inactive)
9,C[C@H]1CCC[C@]2(C)C[C@H]3OC(=O)C(CN4CCCCCC4)[C@H]3C=C12 (stereo partly specified),-14.2% (inactive)
10,O=C(COC(=O)C1=COCCO1)Nc1c(F)cccc1F,6.62% (inactive)
11,COc1cc(NC(=O)COc2cc(O)c3c(c2)OC(C)(C)CC3=O)cc(OC)c1OC,-9.31% (inactive)
12,O=C(Nc1ccccc1Cl)Nc1cccc2cccnc12,-20.8% (inactive)
13,Cn1cccc1-c1cc(C(=O)N/N=C/c2cc(Br)ccc2O)[nH]n1,-9.81% (inactive)
14,Oc1ccccc1/C=N/Nc1cccc2cccnc12,-2.28% (inactive)
15,O=C(CCCCC(=O)NN=Cc1ccccc1O)NN=Cc1ccccc1O,-4.07% (inactive)
16,O=C(N/N=C/c1cc(Br)ccc1O)c1ccncc1,-32.5% (inactive)
17,Cc1nc(NC(=O)C2CC2)sc1C(=O)Nc1ccccc1Cl,-0.052% (inactive)
18,COc1ccc(C(=O)/C=C(\C)Nc2ccc3c(c2)OCO3)cc1,-1.82% (inactive)
19,COc1cc(C2C(C#N)=C(N)Oc3cc4c(cc32)OCO4)cc(OC)c1OC (stereo unspecified),10.1% (inactive)
20,O=C(Nc1nnc(Cc2ccccc2)s1)c1ccccc1,12.2% (inactive)
21,CCOc1ccc(NC(=O)Nc2cccc(C(=O)O)c2)cc1,-33.2% (inactive)
22,CN(C)c1ccc(-n2cccc2/C=C/[N+](=O)[O-])cc1,-41.8% (inactive)
23,Cc1cc(Cl)ccc1NC(=O)c1ccc2c(c1)OCO2,13.7% (inactive)
24,Cc1ccc(OCC(=O)Nc2cccc(C)n2)c(C)c1,5.8% (inactive)

row,Structure (SMILES),"activity change, negative = inhibition"
1,COc1ccc(/C=C/C(=O)NC(=S)N2CCN(c3ccccc3OC)CC2)cc1,-2.42% (inactive)
2,CCN1CCN(c2ccc(S(=O)(=O)N3CCOCC3)cc2NC(=O)/C=C/c2ccc([N+](=O)[O-])cc2)CC1,-29% (inactive)
3,O=[N+]([O-])c1cc(S(=O)(=O)N2CCCCCC2)ccc1F,-22.2% (inactive)
4,COc1cccc(/C=C/C(=O)c2ccc3c(c2)OCCO3)c1OC,-7.96% (inactive)
5,CN(C)CCNc1ccc2nnn3c4ccc(O)cc4c(=O)c1c23,-23.3% (inactive)
6,N=C1C(c2nc3ccccc3[nH]2)=C(O)CN1C1CCCCC1,-0.094% (inactive)
7,COc1ccc(/C=C2\Sc3ccc(C(=O)NCCN4CCCCCC4)cc3N(C)C2=O)cc1,-30.5% (inactive)
8,COc1ccc(C(=O)NCCSc2ccccc2C)cc1,-4.39% (inactive)
9,O=C(NCCSc1ccccc1)c1ccccc1F,-4.77% (inactive)
10,CN(C)CCCNc1nc2sc3c(c2c(=O)n1CCc1ccccc1)CCCCC3,-41.2% (inactive)
11,CC(C)(C)c1ccc(-c2cn(-c3ccc(Br)cc3)c3[n+]2CCCS3)cc1,-35.8% (inactive)
12,OCc1ccc(N=Nc2ccccc2)cc1,4.1% (inactive)
13,Oc1c(CN2CCCC2)cc(COCc2ccccc2)c2cccnc12,-30.5% (inactive)
14,CN(C)C1CCN(Cc2cc(COCc3ccccc3)c3cccnc3c2O)C1 (stereo unspecified),-30.3% (inactive)
15,COc1cccc(CNc2nc3ccccc3n2C)c1O,-9.88% (inactive)
16,COC(=O)c1c(NC(=O)c2nc3ccccc3s2)sc2c1CC(C)(C)NC2(C)C,-5.34% (inactive)
17,CC(=O)Nc1ccc2c(c1)ncn2-c1ccccc1,1.87% (inactive)
18,O=C1c2ccccc2CN1c1ccccc1,-4.28% (inactive)
19,O=C(NCc1csc(-c2cccs2)n1)C1CCC1,5.23% (inactive)
20,C/C(=N\NC(=O)C(C)Oc1ccc([N+](=O)[O-])cc1)c1ccccn1 (stereo unspecified),-25.6% (inactive)
21,CC(=O)N(C1CC(C)C(C#N)(C#N)C1(C#N)C#N)N(C)C (stereo unspecified),45.4% (inactive)
22,COc1ccccc1N1C(=O)N(C(C)=O)C2C1Nc1ccccc1N2C (stereo unspecified),-21% (inactive)
23,N#Cc1cnc2sc3ccccc3n2c1=N,-6.66% (inactive)
24,Cc1c(/C=C/C(=O)c2ccc(Cl)s2)cnn1C,1.68% (inactive)

row,Structure (SMILES),"activity change, negative = inhibition"
1,Cc1c(C=O)c2cc(OCc3ccccc3)ccc2n1C,10.2% (inactive)
2,N#C/C(=C\C=C\c1ccccc1[N+](=O)[O-])C(=O)NC1CCCCC1,-15.7% (inactive)
3,N#C/C(=C\C=C\c1ccccc1[N+](=O)[O-])C(=O)NCc1ccccc1,-15.7% (inactive)
4,Nc1ncnc(Sc2ncccn2)c1[N+](=O)[O-],14.4% (inactive)
5,CC(C)C(=O)Nc1ccc2nn(-c3ccc(F)cc3)nc2c1,1.91% (inactive)
6,CS(=O)(=O)N1CCN(c2nc3ccc(Cl)cc3s2)CC1,14.2% (inactive)
7,CC(O)CNC(=O)C1CCN(Cc2ccc(OCc3ccccc3)cc2)CC1 (stereo unspecified),-0.748% (inactive)
8,CCCN1CCC(NCc2cn(C)nc2-c2ccc(Oc3ccccc3)cc2)CC1,-33.6% (inactive)
9,COC(=O)c1ccc(COc2ccc(C)cc2[N+](=O)[O-])o1,0.832% (inactive)
10,Cc1ccccc1NC(=O)Cc1nc(COC(=O)c2ccc(S(C)(=O)=O)c([N+](=O)[O-])c2)cs1,-35.7% (inactive)
11,Cc1ccc(-c2n[nH]c(=O)c3ccccc23)cc1S(=O)(=O)NCC1CCCO1 (stereo unspecified),-3.9% (inactive)
12,C=CCNC(=O)Cn1nnc(-c2ccc(-c3ccc(OC)cc3)cc2)n1,-6.58% (inactive)
13,O=C(N/N=C/C=C/c1ccccc1)c1ccccn1,6.57% (inactive)
14,Cc1ccc(-c2cn3nc(C)c(C)nc3n2)cc1,-19.4% (inactive)
15,Cc1ccc2oc(Nc3nc(C)c(C)c(C)n3)nc2c1,-2.9% (inactive)
16,C=C1C(=O)C2=CC1CCC(=O)C1(C)CCC(OC(C)=O)C(C)(C)C1CC2O (stereo unspecified),-43.8% (inactive)
17,N/C(=N\OC(=O)c1ccccc1Cl)c1cccc([N+](=O)[O-])c1,3.35% (inactive)
18,O=C(NC(=S)Nc1ccccn1)c1cccc([N+](=O)[O-])c1,-0.338% (inactive)
19,COC(=O)c1ccc(Nc2cc(C)nc3ccc(C)cc23)cc1,-5.79% (inactive)
20,CCOc1ccc2nc(C)cc(Nc3cccc([N+](=O)[O-])c3)c2c1,-64.2% (inactive)
21,Clc1ccc(-c2c[n+](Cc3cccc(Cl)c3)c3n2CCC3)cc1,-3.77% (inactive)
22,O=c1c2ccccc2cnn1CCOc1ccccc1,-21.9% (inactive)
23,O=[N+]([O-])c1cc(C(F)(F)F)ccc1NCCc1ccccn1,3.81% (inactive)
24,CS(=O)(=O)c1ccc2nc(NC(=O)c3ccccc3)sc2c1,-14% (inactive)

row,Structure (SMILES),"activity change, negative = inhibition"
1,CS(=O)(=O)c1ccc(C(=O)OCC(=O)NCc2cccs2)cc1[N+](=O)[O-],-38.8% (inactive)
2,O=C(O)c1cccc(NC(=O)c2cccc(NC(=O)C3CCCO3)c2)c1 (stereo unspecified),2.35% (inactive)
3,O=C(N/N=C/c1ccc([N+](=O)[O-])s1)c1ccccc1,-49.8% (inactive)
4,Cc1ccc(C(=O)N/N=C\c2ccc([N+](=O)[O-])s2)cn1,-42.5% (inactive)
5,C=C1CCC[C@]2(C)C[C@H]3OC(=O)C(CN4CCCCC4CO)[C@H]3CC12 (stereo partly specified),18% (inactive)
6,COc1cc(SC)ccc1C(=O)Nc1ncc(C)s1,-18.2% (inactive)
7,O=C(NCc1ccccc1)C(=O)Nc1cccc(C(=O)O)c1,3.68% (inactive)
8,CC(C)(C)c1cc(NCCCn2ccnc2)n2ncc(-c3ccccc3)c2n1,-26.9% (inactive)
9,Nc1ccc(-c2nc3c(Cl)cc(N)cc3[nH]2)cc1,7.31% (inactive)
10,Cc1c(C#N)c(O)n(CCO)c(=O)c1N=Nc1ccc2c(c1)COC2=O,-14.4% (inactive)
11,CCN(CC)c1ccc(/C=N/NC(=O)c2cccc(S(=O)(=O)N3CCOCC3)c2)c(O)c1,-15.7% (inactive)
12,CCSc1nnc(NC(=O)C2CCCCC2)s1,6.64% (inactive)
13,O=C(CCl)N(Cc1cc(=O)[nH]c2ccccc12)c1ccccc1,-29.2% (inactive)
14,O=C(CCl)N(c1ccccc1)c1c[nH]c2ccccc12,-41.4% (inactive)
15,Clc1cccc(-c2nc(-c3ccccn3)no2)c1,-33.8% (inactive)
16,Fc1ccccc1-c1nc(-c2ccncc2)no1,-6.62% (inactive)
17,Clc1ccccc1CSc1nnc(-c2ccncc2)o1,-8.1% (inactive)
18,CCOc1ccc(N(CC(=O)Nc2ccc(OC)cc2)S(C)(=O)=O)cc1,-6.34% (inactive)
19,CCC(=O)Nc1cc2nn(-c3ccc(C)cc3)nc2cc1C,5.18% (inactive)
20,CC(=O)SC(C[N+](=O)[O-])c1cn(C(C)=O)c2ccccc12 (stereo unspecified),-33.7% (inactive)
